According to PubChem BioAssay (NCI):
About 83,000 compounds went through this panel and 20% of them were active in at least one assay; those are over-represented in the sample as a whole.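 How to read the values: 0–100, growth inhibition (40 = 60% inhibited); 0, no net growth; -100 to 0, cell death (-40 = 40% of starting cells died; -100 = all dead).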 A number with no mark means an inactive call. Calls of active or inactive are those of the source. How the source made its calls: active means growth percent below 10; inactive means the rest.

What was measured:
Assay in all cases: NCI-60 one-dose screen, 48 h (100 = growth as untreated, 0 = no growth, -100 = all killed)
[1] = system: SK-MEL-2 melanoma; conditions: 10 µM unless noted
[2] = system: EKVX NSCLC; conditions: 10 µM unless noted
[3] = system: SN12C renal; conditions: 10 µM unless noted
[4] = system: UO-31 renal; conditions: 10 µM unless noted
[5] = system: TK-10 renal; conditions: 10 µM unless noted
[6] = system: ACHN renal; conditions: 10 µM unless noted
[7] = system: CAKI-1 renal; conditions: 10 µM unless noted
[8] = system: A498 renal; conditions: 10 µM unless noted
[9] = system: CCRF-CEM leukemia; conditions: 10 µM unless noted
[10] = system: MOLT-4 leukemia; conditions: 10 µM unless noted
[11] = system: SR leukemia; conditions: 10 µM unless noted
[12] = system: RPMI-8226 leukemia; conditions: 10 µM unless noted
[13] = system: OVCAR-8 ovarian; conditions: 10 µM unless noted
[14] = system: OVCAR-5 ovarian; conditions: 10 µM unless noted
[15] = system: OVCAR-4 ovarian; conditions: 10 µM
[16] = system: IGROV1 ovarian; conditions: 10 µM unless noted
[17] = system: OVCAR-3 ovarian; conditions: 10 µM unless noted
[18] = system: HS 578T breast; conditions: 10 µM unless noted
[19] = system: NCI/ADR-RES ovarian; conditions: 10 µM unless noted

Row | SMILES | growth [1] [%] | growth [2] [%] | growth [3] | growth [4] | growth [5] | growth [6] | growth [7] [%] | growth [8] | growth [9] | growth [10] [%] | growth [11] | growth [12] | growth [13] | growth [14] [%] | growth [15] | growth [16] | growth [17] | growth [18] | growth [19]
1 | Cn1cc(-c2nnc(-c3ccccc3)s2)c2cc(Br)cnc21 | 100 | 62.6 | 90.1% | 61.5% | 88.2% | 66.7% | 53 | 60.2% | -12.6% (active) | 83.4 | 90.7% | 85.8% | 94.4% | 94.9 | 68% | 43.7% | 84.5% | 79.9% | 90.4%
2 | Cc1c(Cn2cc(COc3ccc(Br)cc3)nn2)c(C)c(Cn2cc(COc3ccc(Br)cc3)nn2)c(C)c1Cn1cc(COc2ccc(Br)cc2)nn1 | 87.9 | 99.5 | 92.6% | 85.5% | 67.4% | 66.7% | 75.1 | 80.6% | 83% | 103 | 63.2% | 97.9% | 95.1% | 96.8 | 87.3% | 90.7% | 88.7% | 96.8% | 101%
3 | CCCN1CC(c2ccc(OC)c(OC)c2)=C(c2cn(C(=O)OCC)c3ccccc23)C1=O | 53.3 | 55.6 | 53% | 39.4% | 89.6% | 37% | 25.8 | -11.4% (active) | 78.8% | 38.7 | 25.3% | 63.8% | 71.5% | 83.1 | 62.3% | 40.2% | 2% (active) | 48.1% | 29.5%
4 | CC(C)(C)c1cc(C(=O)Nc2ccccc2C(=O)NCCN)cc(C(C)(C)C)c1 | 20.3 | 17.8 | -30.8% (active) | 27.9% | 75.5% | -90.3% (active) | 45.4 | -11.6% (active) | -8.48% (active) | 20.6 | -28.6% (active) | -25% (active) | -43.7% (active) | 27 | 43.3% | 46.8% | 18.9% | 75.3% | 23.2%
5 | CNC(=O)c1cc(Oc2cccc3nc(NC(=O)Nc4cc(C(F)(F)F)cc(C(F)(F)F)c4)ccc23)ccn1 | 51 | 26.7 | 12.1% | 11.7% | -25% (active) | -25.8% (active) | 23.6 | -36% (active) | 73.3% | 89.5 | 47.9% | 41.1% | 37.2% | 33.3 | -38.2% (active) | 51.4% | -15% (active) | 22.2% | 49.5%
6 | CC1=CC[C@@H]2C(C)(C)[C@@H](O)CC[C@@]2(C)[C@@H]1COc1ccc2ccc(=O)oc2c1 | 68.1 | 72.4 | 32.5% | 2.21% (active) | 82.3% | 48.6% | 36.5 | 83.2% | 41.7% | 37.3 | 71.5% | 19.8% | 30.5% | 98 | 31% | 57.9% | 41.2% | 44.2% | 17.5%
7 | Cc1ccc(-c2cc(-c3ccc(C)cc3)nc(N3CCN(CCNc4ccnc5cc(Cl)ccc45)CC3)n2)cc1 | 65.4 | 74 | 34.7% | -27.8% (active) | 0.923% (active) | 72.9% | 32.7 | 47.1% | 8.72% (active) | 38.9 | -1.09% (active) | 19.4% | 25.4% | 79.4 | -59.4% (active) | 5.07% (active) | -53.6% (active) | -22.6% (active) | 6.51% (active)
